Out of some 220,000 compounds screened, about 2,300 (1%) were called active. Inconclusive results (about 6%) are left out. Calls come from the whole dose curve; as a rule, active = well fitted inhibition curve with a large enough effect; inconclusive = small, poorly fitted or top-dose-only effect, or effect the other way; inactive = no such curve, though single readings can be large or run the other way. Only a selection was taken, and actives are over-represented in it overall.
target: Neuropeptide S receptor (Homo sapiens) (UniProt Q6W5P4); experiment: qHTS Assay for Antagonists of the Neuropeptide S Receptor: cAMP Signal Transduction; details: CHO-NPSR cells, cAMP TR-FRET, antagonist mode; series mostly up to 38.3 µM; activity change, negative = inhibition: at the top concentration; note: nearly all actives have a fitted effect of over 50% in size
Source text: NIH Chemical Genomics Center [NCGC] NIH Molecular Libraries Probe Production centers Network [MLPCN] MLPCN Grant: X01-DA026210-01 Assay Submitter (PI): Heilig, Markus Alexander NCGC Assay Overview: Neuropeptide S receptor (NPSR), previously known as GPR154, is a recently de-orphanized G protein coupled receptor. Its endogenous ligand is the 20 amino acids peptide Neuropeptide S (NPS). […] NPS and its receptor are found in various tissues. Specifically they are highly expressed in brain areas that have been implicated in modulation of arousal, stress and anxiety. Central administration of NPS in mice produces an unusual profile of activity by inducing wakefulness and arousal, while at the same time suppressing anxiety. Therefore, NPSR may represent a novel drug target for the treatment of sleep and anxiety disorders. To identify NPSR antagonists, we developed a cell-based cAMP assay. NPS can stimulate the production of cAMP in Chinese hamster ovary cells stably expressing NPS receptor. This change in intracellular cAMP level can be detected by a homogeneous LANCE cAMP assay based on the TR-FRET (time resolved fluorescence resonance energy transfer) between a europium-labeled cAMP tracer complex and a cAMP-specific antibody labeled with Alexa Fluor 647. The europium-labeled cAMP tracer complex is formed by the tight interaction between Biotin-cAMP (b-cAMP) and streptavidin labeled with Europium-W8044 chelate (Eu-SA). Light pulse at 320 nm excites the europium of the cAMP tracer and the energy emitted is transferred to the Alexa molecule bound to the cAMP antibody, generating a TR-FRET signal at 665 nm. Residual energy from the europium will produce a light at 620 nm. The native unlabeled cAMP from cell lysates competes with the europium-cAMP tracer for antibody binding and reversely reduces the emission signal of Alexa by interrupting FRET between the two labeled molecules. Both emission signals from the FRET donor (620 nm) and the acceptor (665 nm) can be detected by a plate reader in the TRF mode. Expression of result in fluorescence ratio (665 nm/620 nm) helps to normalize differences due to cell density and reagent dispensing. This assay was successfully optimized to a 1536-well plate format.
NCGC Assay Protocol Summary: A Chinese hamster ovary (CHO) cell line stably expressing the NPS receptor (CHO-NPSR) was obtained from Dr. Heilig lab at NIAAA and maintained in F-12 Kaighn's media (Invitrogen, Carlsbad, CA, 21127) supplemented with 10 % FBS, 100 units/ml penicillin, 100 ug/ml streptomycin and 250 ug/ml geneticin at 37C, 5% CO2 in a humidified atmosphere. Before the assay, aliquots of cells were frozen and stored at -135C. The assay was performed in 1536-well format. Data are reported for both the ratio of the two emission wavelengths, and also for the component 'donor' channel, Em2=620. Data were normalized to the controls for basal activity (DMSO only) and 100% inhibition (No NPS control). IC50 values were determined from concentration-response data modeled with the standard Hill equation. NPS 1536-well assay protocol: (1) Fresh or frozen CHO-NPSR cells were suspended in F-12 Kaighn's media supplemented with 10 % FBS, 100 units/ml penicillin and 100 ug/ml streptomycin. Cells were plated at 4 ul/well (1200 cells) to white, tissue culture treated 1536-well plates, and then cultured at 37C, 5 % CO2 for 16 to 30 hours. (2) Add 23 nl/well of compound in DMSO solution. The final titration for each compound was between 0.6 nM and 46 uM. (3) Add 1 ul of stimulation reagent (1X HBSS buffer, 5 mM HEPES, 0.1% BSA, 500 uM RO-201724 (Sigma-Aldrich, B8279), 1.5% Alexa 647-labeled anti-cAMP antibody (from Perkin Elmer), 100 nM NPS) (4) Incubation at 37C, 5 % CO2 for 60 min. (5) Add 1 ul/well detection reagent. Detection reagent was prepared by adding biotin labeled cAMP (4%), streptavidin labeled with Europium-W8044 chelate (1.33%) and TritonX-100 (1%) to detection buffer. […]
% is set by controls: 0 for no effect and ±100 for the full control effect; potency is the fitted concentration of half-maximal effect.

Sequence of Neuropeptide S receptor (Homo sapiens) (Q6W5P4 whole entry, looked up): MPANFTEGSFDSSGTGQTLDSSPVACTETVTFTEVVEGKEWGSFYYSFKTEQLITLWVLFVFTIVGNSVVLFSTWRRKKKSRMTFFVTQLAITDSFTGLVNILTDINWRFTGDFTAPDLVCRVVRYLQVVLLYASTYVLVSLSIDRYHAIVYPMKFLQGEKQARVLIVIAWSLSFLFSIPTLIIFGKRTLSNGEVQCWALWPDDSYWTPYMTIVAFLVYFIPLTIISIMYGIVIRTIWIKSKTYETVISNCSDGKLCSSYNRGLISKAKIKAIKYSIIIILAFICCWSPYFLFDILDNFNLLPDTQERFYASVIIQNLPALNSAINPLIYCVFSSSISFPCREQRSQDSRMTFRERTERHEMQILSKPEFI

Activity change, negative = inhibition, inactive:
Cc1nc(CNS(=O)(=O)c2cc([N+](=O)[O-])ccc2C)cs1 19.2%
Cc1nc(=O)c(-c2ccccc2)c(C)n1-c1ccc(Br)cc1 1.88%
CC(NCc1ccccc1OC1CCCC1)c1ccccc1 (stereo unspecified) -11.4%
O=S(=O)(NCc1ccco1)c1cnc(Cl)c(Cl)c1 25.6% [at 7.67 µM]
CN(c1ccccn1)c1ncnc2[nH]ncc12 -6.2%
Cc1ccccc1NC(=O)c1ccccc1 -0.671% [at 46.1 µM]
CCOC(=O)c1cc(NC(=O)c2ccc(Cl)cc2)c(=O)oc1-c1ccccc1 -9.77% [at 46.1 µM]
COc1ccc(C2/C=C\CN(S(=O)(=O)c3cccs3)CC(=O)N2Cc2ccc(F)cc2)cc1 (stereo unspecified) -36.6%
COc1ccc(CN2C(=O)C(C)S/C2=N/N=C/c2ccco2)cc1 (stereo unspecified) -9.94%
CCOC(=O)c1ccc(NC(=O)c2nc[nH]c2C(=O)N[C@@H](CCCCNC(=O)OC(C)(C)C)C(=O)OC(C)(C)C)cc1 -52.7%
O=C(Cc1nc2ccccc2[nH]c1=O)c1ccc(Cl)cc1 14.9%
CCC(=O)/C(=C(/O)c1ccccc1)c1nc2ccccc2[nH]1 10%
CC1=CC2=NC(=O)/C(=C/c3coc4ccccc4c3=O)C(=N)N2O1 43.2%
O=c1c2cc(-c3ccccc3)sc2nc2n1N=C(c1cccs1)CS2 12.2%
C/C(CC(=O)NC(C)c1ccccc1)=N\NC(N)=S (stereo unspecified) 21.5%
Nc1nc(SC23CC4CC(CC(C4)C2)C3)ns1 7.63%
Cn1c(SCC(=O)c2ccc(F)cc2)nnc1-c1ccccn1 -7.53%
O=C(Nc1ccc(Cl)cc1)/C(=C1\CCCN1)[N+](=O)[O-] -27.6%
Nc1ccccc1Sc1cc(Cl)nnc1Cl -25.8%
CC(C)S(=O)(=O)c1csc(NC(=O)Nc2ccc(Cl)cc2)c1Cl 14.8% [at 7.67 µM]
Cn1c(CO)cnc1SCc1ccccc1 -2.33% [at 46.1 µM]
Cc1ccc2nc(-c3cccc(Br)c3)cc(C(=O)Nn3cnnc3)c2c1 -9.85%
N#CCCCn1c(O)c(N=NC(=O)C(O)c2ccccc2)c2ccccc21 (stereo unspecified) -19.2%
C=CCCN(Cc1ccccc1)S(=O)(=O)c1ccccc1Br -39.7%
COc1cc(NC(=O)COc2ccccc2Cl)ccc1NC(=O)C(C)C 2.21%
Cc1cccn2c(=O)c(/C=C3\SC(=S)N(CC(C)C)C3=O)c(NCCCOC(C)C)nc12 -1.16% [at 46.1 µM]
CC(C)(C)c1ccc(CCC2OCC(CN3CCOCC3)O2)cc1 (stereo unspecified) -9.52%
O=c1c2ccccc2c(-c2ccccc2)nn1Cc1ccccc1 -19.8%
CS(=O)(=O)c1sc(C(=O)NC(=S)Nc2ccc(OC(F)(F)F)cc2)c2c1C=CCC2 0.129%
CCOC(=O)CC1C(=O)NCCN1C(=O)COc1ccc(Br)cc1C (stereo unspecified) 2.52% [at 46.1 µM]
CCC(C)NC(=O)c1c(N)n(/N=C/c2cccs2)c2nc3ccccc3nc12 (stereo unspecified) 1.21% [at 46.1 µM]
CCC(C)N1C(=S)SC(C)(C)C1N(O)C(=O)NC1CCCCC1 (stereo unspecified) -8.21%
Cc1cc(-c2n[nH]c(=S)n2/N=C/c2ccco2)n[nH]1 2.84%
CCOC(=O)CN(Cc1ccc(OC)c(OC)c1)S(=O)(=O)c1ccc(OC)cc1 -11.5% [at 46.1 µM]
COc1ccccc1N(C)S(=O)(=O)c1ccc(C(=O)NC2CCCCCC2)cc1 -52.7%
NC(=O)NC(=O)CSc1nc2cc([N+](=O)[O-])ccc2n1-c1cccc(C(F)(F)F)c1 -43.8%
COC(C[C@@H](O)[C@H](C)[C@H](O)COCc1ccccc1)OC 21.1%
O=C(COc1ccccc1)N1CCN=C1SCc1cccc(F)c1 -1.12%
O=C(/C=C/c1ccccc1[N+](=O)[O-])OC1CCCCC1=O (stereo unspecified) 1.58%
CC(C)n1c(CN2CCN(Cc3ccccc3)CC2)nc2ccccc21 15.9%
Nc1nc(NC(=O)/C=C/c2ccc(F)cc2)nn1-c1ccccc1 2.5%
CCOC(=O)c1c(C)[nH]c2c1-c1ccccc1C(=O)C2=O 6.24%
O=C(Nc1ccccc1)Nc1nnc(COc2ccccc2F)s1 -5.72%

Potency, active:
CC1CC2=C(CC1/C=N/NC(N)=S)C(C)(C)CCC2 (stereo unspecified) 12.6 µM
Cc1sc(NC(=S)NC(=O)c2cccs2)nc1-c1ccc(CC(C)C)cc1 12.6 µM
CC(=O)O[C@]1(C(C)=O)CC[C@H]2[C@@H]3C=C(C)C4=CC(=O)CC[C@]4(C)[C@H]3CC[C@@]21C 3.98 µM
N#CC1=C(SCc2ccc(C#N)cc2)N=C(N)C(c2nc(-c3ccccc3)cs2)C12CCCCC2 (stereo unspecified) 3.98 µM
CCOC(=O)CC1C(=O)NCCN1c1nc2c(C)cccn2c(=O)c1/C=C1\SC(=S)N(C(C)CC)C1=O (stereo unspecified) 12.6 µM
Cc1cc(N2C(=O)C(=O)/C(=C(/O)c3ccc(Cl)cc3)C2c2cccc(Br)c2)no1 (stereo unspecified) 12.6 µM
O=[N+]([O-])c1c(NCCO)cc(Sc2nc3ccccc3s2)c2nonc12 10 µM
Cc1cccc2cc(CN(Cc3ccc4c(c3)OCO4)Cc3nnnn3C3CCCC3)c(=O)[nH]c12 12.6 µM
